# Measurements reported in the supplement of paper PMC8728848.
# About 410 targets per protein were measured; listed, in parts, are those with the strongest signals and a random draw of the rest.
# B1: Siglec-F (Mus musculus), Q920G3 (protein)
# chain: MRWAWLLPLLWAGCLATDGYSLSVTGSVTVQEGLCVFVACQVQYPNSKGPVFGYWFREGANIFSGSPVATNDPQRSVLKEAQGRFYLMGKENSHNCSLDIRDAQKIDTGTYFFRLDGSVKYSFQKSMLSVLVIALTEVPNIQVTSTLVSGNSTKLLCSVPWACEQGTPPIFSWMSSALTSLGHRTTLSSELNLTPRPQDNGTNLTCQVNLPGTGVTVERTQQLSVIYAPQKMTIRVSWGDDTGTKVLQSGASLQIQEGESLSLVCMADSNPPAVLSWERPTQKPFQLSTPAELQLPRAELEDQGKYICQAQNSQGAQTASVSLSIRSLLQLLGPSCSFEGQGLHCSCSSRAWPAPSLRWRLGEGVLEGNSSNGSFTVKSSSAGQWANSSLILSMEFSSNHRLSCEAWSDNRVQRATILLVSGPKVSQAGKSETSRGTVLGAIWGAGLMALLAVCLCLIFFTVKVLRKKSALKVAATKGNHLAKNPASTINSASITSSNIALGYPIQGHLNEPGSQTQKEQPPLATVPDTQKDEPELHYASLSFQGPMPPKPQNTEAMKSVYTEIKIHKC
# Columns and labels:
# Assay in all cases: glycan array binding signal (z-score within array); higher = stronger binding
# Details in all cases: glycan notation: IUPAC condensed, linker removed
# [1] = target: GalNAc(a1-3)Fuc(a1-2)Gal(b1-4)GlcNAc(b1-3)[GalNAc(a1-3)Fuc(a1-2)Gal(b1-4)GlcNAc(b1-6)]GalNAc
# In short: (§1)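 From the Consortium for Functional Glycomics database, 3228 arrays were curated, keeping only those whose protein sequence was available. Binding is given as a within-array Z-score averaged across arrays sharing a protein sequence and across linkers. Negative Z-scores can be read as non-binding.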
# GalNAc(b1-3)GlcNAc = target: GalNAc(b1-3)GlcNAc
# In short: as §1
# GalNAc(b1-4)Gal(b1-4)Glc = target: GalNAc(b1-4)Gal(b1-4)Glc
# In short: as §1
# [2] = target: GlcNAc(a1-4)Gal(b1-4)GlcNAc(b1-3)Gal(b1-4)GlcNAc
# In short: as §1
# GlcNAc(b1-3)Fuc = target: GlcNAc(b1-3)Fuc
# In short: as §1
# [3] = target: GlcNAc(b1-3)Gal(b1-4)GlcNAc(b1-3)Gal(b1-4)GlcNAc(b1-2)Man(a1-3)[GlcNAc(b1-3)Gal(b1-4)GlcNAc(b1-3)Gal(b1-4)GlcNAc(b1-2)Man(a1-6)]Man(b1-4)GlcNAc(b1-4)GlcNAc
# In short: as §1
# [4] = target: GlcNAc(b1-3)Gal(b1-4)GlcNAc(b1-6)[Gal(b1-3)]GalNAc
# In short: as §1
# GlcNAc(b1-3)GalNAc = target: GlcNAc(b1-3)GalNAc
# In short: as §1
# Man(a1-3)[Man(a1-6)]Man = target: Man(a1-3)[Man(a1-6)]Man
# In short: as §1
# [5] = target: Neu5Ac(a2-3)Gal(b1-3)GalNAc(b1-4)[Neu5Ac(a2-3)]Gal(b1-4)Glc
# In short: as §1
# [6] = target: Neu5Ac(a2-3)Gal(b1-3)[Fuc(a1-4)]GlcNAc(b1-3)Gal(b1-4)[Fuc(a1-3)]GlcNAc
# In short: as §1
# [7] = target: Neu5Ac(a2-3)Gal(b1-3)[Neu5Ac(a2-3)Gal(b1-4)]GlcNAc
# In short: as §1
# [8] = target: Neu5Ac(a2-3)Gal(b1-3)]Neu5Ac(a2-3)Gal(b1-4)]GlcNAc
# In short: as §1
# [9] = target: Neu5Ac(a2-3)Gal(b1-4)GlcNAc(b1-2)Man(a1-3)[GlcNAc(b1-2)Man(b1-4)GlcNAc(b1-2)Man(a1-6)]Man(b1-4)GlcNAc(b1-4)GlcNAc
# In short: as §1
# [10] = target: Neu5Ac(a2-3)Gal(b1-4)GlcNAc(b1-2)Man(a1-3)[Neu5Ac(a2-3)Gal(b1-4)GlcNAc(b1-2)Man(a1-6)]Man(b1-4)GlcNAc(b1-4)GlcNAc
# In short: as §1
# [11] = target: Neu5Ac(a2-3)Gal(b1-4)GlcNAc(b1-2)Man(a1-3)[Neu5Ac(a2-3)Gal(b1-4)GlcNAc(b1-2)Man(a1-6)]Man(b1-4)GlcNAc(b1-4)[Fuc(a1-6)]GlcNAc
# In short: as §1
# [12] = target: Neu5Ac(a2-3)Gal(b1-4)GlcNAc(b1-2)[Neu5Ac(a2-3)Gal(b1-4)GlcNAc(b1-4)]Man(a1-3)[GlcNAc(b1-4)][Neu5Ac(a2-3)Gal(b1-4)GlcNAc(b1-2)[Neu5Ac(a2-3)Gal(b1-4)GlcNAc(b1-6)]Man(a1-6)]Man(b1-4)GlcNAc(b1-4)GlcNAc
# In short: as §1
# [13] = target: Neu5Ac(a2-3)Gal(b1-4)GlcNAc(b1-2)[Neu5Ac(a2-3)Gal(b1-4)GlcNAc(b1-4)]Man(a1-3)[GlcNAc(b1-4)][Neu5Ac(a2-3)Gal(b1-4)GlcNAc(b1-4)Man(a1-6)]Man(b1-4)GlcNAc(b1-4)GlcNAc
# In short: as §1
# [14] = target: Neu5Ac(a2-3)Gal(b1-4)GlcNAc(b1-2)[Neu5Ac(a2-3)Gal(b1-4)GlcNAc(b1-6)]Man(a1-6)[Neu5Ac(a2-3)Gal(b1-4)GlcNAc(b1-2)Man(a1-3)][GlcNAc(b1-4)]Man(b1-4)GlcNAc(b1-4)GlcNAc
# In short: as §1
# [15] = target: Neu5Ac(a2-3)Gal(b1-4)GlcNAc(b1-6)[Neu5Ac(a2-3)Gal(b1-3)]GalNAc
# In short: as §1
# [16] = target: Neu5Ac(a2-3)Gal(b1-4)[Fuc(a1-3)]GlcNAc(b1-3)Gal
# In short: as §1
# [17] = target: Neu5Ac(a2-3)Gal(b1-4)[Fuc(a1-3)]GlcNAc(b1-3)Gal(b1-4)[Fuc(a1-3)]GlcNAc(b1-3)Gal(b1-4)[Fuc(a1-3)]GlcNAc
# In short: as §1
# [18] = target: Neu5Ac(a2-3)Gal6S(b1-4)GlcNAc
# In short: as §1
# [19] = target: Neu5Ac(a2-3)Gal6S(b1-4)[Fuc(a1-3)]GlcNAc
# In short: as §1
# [20] = target: Neu5Ac(a2-6)Gal(b1-4)GlcNAc(b1-2)[Neu5Ac(a2-6)Gal(b1-4)GlcNAc(b1-4)]Man(a1-3)[GlcNAc(b1-4)][Neu5Ac(a2-6)Gal(b1-4)GlcNAc(b1-4)Man(a1-6)]Man(b1-4)GlcNAc(b1-4)GlcNAc
# In short: as §1
# Neu5Ac(a2-6)GalNAc = target: Neu5Ac(a2-6)GalNAc
# In short: as §1
# Neu5Gc(a2-3)Gal(b1-4)Glc = target: Neu5Gc(a2-3)Gal(b1-4)Glc
# In short: as §1
# [21] = target: Neu5Gc(a2-3)Gal(b1-4)GlcNAc
# In short: as §1
binder,measurement,setting,value
B1,glycan array binding signal (z-score),[1],-0.088
same,glycan array binding signal (z-score),GalNAc(b1-3)GlcNAc,-0.154
same,glycan array binding signal (z-score),GalNAc(b1-4)Gal(b1-4)Glc,-0.099
same,glycan array binding signal (z-score),[2],-0.146
same,glycan array binding signal (z-score),GlcNAc(b1-3)Fuc,-0.135
same,glycan array binding signal (z-score),[3],-0.064
same,glycan array binding signal (z-score),[4],-0.15
same,glycan array binding signal (z-score),GlcNAc(b1-3)GalNAc,-0.12
same,glycan array binding signal (z-score),Man(a1-3)[Man(a1-6)]Man,-0.113
same,glycan array binding signal (z-score),[5],3.76
same,glycan array binding signal (z-score),[6],-0.066
same,glycan array binding signal (z-score),[7],2.46
same,glycan array binding signal (z-score),[8],3.65
same,glycan array binding signal (z-score),[9],2.11
same,glycan array binding signal (z-score),[10],1.94
same,glycan array binding signal (z-score),[11],2.76
same,glycan array binding signal (z-score),[12],8.27
same,glycan array binding signal (z-score),[13],5.53
same,glycan array binding signal (z-score),[14],5.76
same,glycan array binding signal (z-score),[15],0.072
same,glycan array binding signal (z-score),[16],-0.088
same,glycan array binding signal (z-score),[17],-0.109
same,glycan array binding signal (z-score),[18],13.2
same,glycan array binding signal (z-score),[19],12.9
same,glycan array binding signal (z-score),[20],-0.097
same,glycan array binding signal (z-score),Neu5Ac(a2-6)GalNAc,-0.113
same,glycan array binding signal (z-score),Neu5Gc(a2-3)Gal(b1-4)Glc,-0.118
same,glycan array binding signal (z-score),[21],-0.126
